Hit rate of the full screen: of about 100,000 compounds, about 4,200 (4.2%) were called active. For the sample, actives were picked, then their nearest neighbours and some compounds at random. Values without a mark were called inactive.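 The calls were made as follows: active = single-dose well whose peak fluorescence ratio is a statistical outlier from its plate by either plate-standardised score or position-corrected B-score; inactive = the rest.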

In this experiment the target is Voltage-dependent T-type calcium channel subunit alpha-1H (Homo sapiens) (UniProt O95180). Put plainly: Cav3.2 calcium influx blockers – cell-based, Fluo-4 calcium fluorescence, FDSS, MLSMR library, primary screen (AID 449739). Particulars: Cav3.2-expressing cells, at 10 µM, stronger effect = lower value.
Sequence of Voltage-dependent T-type calcium channel subunit alpha-1H (Homo sapiens) (O95180 whole entry, looked up): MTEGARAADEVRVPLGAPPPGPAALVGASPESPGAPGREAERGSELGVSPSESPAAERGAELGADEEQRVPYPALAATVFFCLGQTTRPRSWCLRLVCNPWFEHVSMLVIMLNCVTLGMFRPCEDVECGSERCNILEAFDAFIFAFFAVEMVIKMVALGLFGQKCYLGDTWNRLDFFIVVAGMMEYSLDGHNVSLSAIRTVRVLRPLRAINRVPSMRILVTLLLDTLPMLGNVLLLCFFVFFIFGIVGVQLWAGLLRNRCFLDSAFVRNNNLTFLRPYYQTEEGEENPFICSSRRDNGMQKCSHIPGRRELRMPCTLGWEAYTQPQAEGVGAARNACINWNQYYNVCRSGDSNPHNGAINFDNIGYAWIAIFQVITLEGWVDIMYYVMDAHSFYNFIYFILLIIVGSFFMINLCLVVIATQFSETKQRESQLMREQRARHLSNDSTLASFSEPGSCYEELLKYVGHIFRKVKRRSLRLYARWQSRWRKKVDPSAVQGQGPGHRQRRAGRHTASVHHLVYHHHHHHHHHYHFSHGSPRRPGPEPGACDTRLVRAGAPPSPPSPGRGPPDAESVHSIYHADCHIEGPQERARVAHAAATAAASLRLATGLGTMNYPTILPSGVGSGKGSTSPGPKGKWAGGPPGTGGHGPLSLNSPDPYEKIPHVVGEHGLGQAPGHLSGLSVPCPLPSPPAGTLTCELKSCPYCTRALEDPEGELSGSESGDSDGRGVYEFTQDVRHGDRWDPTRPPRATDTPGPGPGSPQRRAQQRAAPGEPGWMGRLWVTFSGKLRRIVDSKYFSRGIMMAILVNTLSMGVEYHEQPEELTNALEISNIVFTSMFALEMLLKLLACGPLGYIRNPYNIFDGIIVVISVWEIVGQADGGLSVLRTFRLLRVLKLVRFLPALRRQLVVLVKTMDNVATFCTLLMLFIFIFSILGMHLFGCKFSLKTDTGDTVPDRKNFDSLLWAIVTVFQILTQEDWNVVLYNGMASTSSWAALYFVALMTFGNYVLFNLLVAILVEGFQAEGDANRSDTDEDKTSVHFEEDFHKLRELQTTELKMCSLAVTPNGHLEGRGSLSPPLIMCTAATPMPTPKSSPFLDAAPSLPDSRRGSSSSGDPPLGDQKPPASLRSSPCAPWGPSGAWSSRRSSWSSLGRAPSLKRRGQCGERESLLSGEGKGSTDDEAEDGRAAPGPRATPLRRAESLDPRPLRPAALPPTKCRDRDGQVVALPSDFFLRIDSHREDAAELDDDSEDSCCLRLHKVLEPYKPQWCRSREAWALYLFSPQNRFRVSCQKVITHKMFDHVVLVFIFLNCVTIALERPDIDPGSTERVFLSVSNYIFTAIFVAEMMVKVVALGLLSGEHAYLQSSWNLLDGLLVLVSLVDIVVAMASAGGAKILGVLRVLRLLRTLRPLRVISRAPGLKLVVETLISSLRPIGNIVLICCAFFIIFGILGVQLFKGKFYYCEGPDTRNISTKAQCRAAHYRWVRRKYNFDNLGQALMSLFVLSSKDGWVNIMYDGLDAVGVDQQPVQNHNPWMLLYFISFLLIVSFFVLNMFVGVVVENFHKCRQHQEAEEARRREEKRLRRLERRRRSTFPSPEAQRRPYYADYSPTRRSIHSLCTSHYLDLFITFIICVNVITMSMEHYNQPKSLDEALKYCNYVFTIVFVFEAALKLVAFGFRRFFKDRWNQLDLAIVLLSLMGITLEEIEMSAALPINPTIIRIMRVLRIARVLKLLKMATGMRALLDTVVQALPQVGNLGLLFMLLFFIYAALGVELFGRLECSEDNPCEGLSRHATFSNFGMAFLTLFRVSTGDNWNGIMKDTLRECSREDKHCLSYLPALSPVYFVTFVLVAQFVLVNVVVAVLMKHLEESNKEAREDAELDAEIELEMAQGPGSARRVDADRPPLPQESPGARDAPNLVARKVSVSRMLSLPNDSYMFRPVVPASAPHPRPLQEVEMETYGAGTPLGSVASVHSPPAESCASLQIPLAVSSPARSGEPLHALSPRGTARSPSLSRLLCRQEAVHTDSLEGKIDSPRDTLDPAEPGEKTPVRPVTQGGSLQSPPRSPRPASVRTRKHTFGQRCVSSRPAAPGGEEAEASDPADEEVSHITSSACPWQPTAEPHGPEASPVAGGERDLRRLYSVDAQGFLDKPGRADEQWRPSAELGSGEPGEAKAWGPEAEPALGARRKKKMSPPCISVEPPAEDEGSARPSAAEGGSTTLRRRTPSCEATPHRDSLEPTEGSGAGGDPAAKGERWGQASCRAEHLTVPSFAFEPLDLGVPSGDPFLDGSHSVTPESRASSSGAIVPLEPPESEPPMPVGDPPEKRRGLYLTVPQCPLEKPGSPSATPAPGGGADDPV
`COc1c(O)ccc2c1-c1c3c(cc4c1C(C2)N(C)CC4)OCO3` (stereo not given): the B-score was 0.137.
With `COC(=O)C1=C(c2ccccc2)C[C@@H]2CC[C@H]1N2C(=O)N1CCCCC1` the figure was 0.364; with `COC(=O)C1=C(c2cc3ccccc3s2)C[C@@H]2CC[C@H]1N2C(=O)NCc1cccc2ccccc12`, -4.11 (active); with `C[N+]1(C)CCOC(O)(c2ccc(-c3ccc(C4(O)C[N+](C)(C)CCO4)cc3)cc2)C1` (stereo not given), 0.445.
In the case of `Cc1ccc(N(C)C(=O)Oc2cccc3ccc(C)nc23)cc1` it was -6.07 (active).
In the case of `CN(C)C(=O)NC(O)C(Cl)(Cl)Cl` (stereo not given), the B-score is -0.859.
For `CC[C@H]1CC2CN3CCc4c([nH]c5ccccc45)C(C(=O)OC)(C2)C13` (stereo not given in full), the B-score is -1.28.
In the case of `CCCC[N+]1(C)C2CC(OC(=O)C(CO)c3ccccc3)CC1C1OC12` (stereo not given) it was -0.292.
Turning to `C=CC12CN(C)[C@@H]3C4CO[C@H](C[C@H]41)[C@]1(C(=O)Nc4ccccc41)[C@@H]32` (stereo not given in full), the B-score was -0.174.
With `NCC(O)c1ccc(O)cc1` (stereo not given) the figure was 1.98.
As to `COC(=O)C1=C(c2cc3ccccc3s2)C[C@@H]2CC[C@H]1N2C(=O)NCCO`, the B-score was 0.584.
With `CCCCCCN=C(CC)c1c(O)n(CCCC)c(=O)[nH]c1=O` the figure was -6.91 (active).
With `O=C(COc1ccc2ccccc2c1)N1CCN(Cc2ccncc2)CC1` the figure was 0.31; with `COc1cc(Cn2c(N)c(C(=O)NCc3ccco3)c3nc4ccccc4nc32)cc(OC)c1OC`, -1.47 (active).
In the case of `CC1C2Cn3c(nc4ccccc43)C1N(C)O2` (stereo not given) it was 0.301; in that of `COC(=O)C1=C(c2cc3ccccc3s2)C[C@@H]2CC[C@H]1N2C(=O)NC(C)C`, 0.726; in that of `CCCCn1c(O)c(C(CC)=NCc2ccco2)c(=O)[nH]c1=O`, -0.626.
With `CCCCCn1c(=O)c(C(=O)Nc2c(C)n(C)n(-c3ccccc3)c2=O)c(O)c2ccccc21`, the B-score is -7.21 (active).
With `COC(=O)C1=C(c2cc3ccccc3o2)C[C@@H]2CC[C@H]1N2C(=O)NC1CCCCC1` the figure was -0.929; with `CCOC(=O)c1c(N)n(CCN2CCOCC2)c2nc3ccccc3nc12`, 0.618.
For the compound `C[C@@]1([C@@H](NP(=O)(c2ccccc2)c2ccccc2)c2ccccc2)C[C@H]1CCO`, the B-score is -0.319.
With `CCOC(=O)c1c(N)n(Cc2ccccc2)c2nc3ccccc3nc12` the figure was -0.856; with `CC(C)(C)c1ccc(CN2C(=O)CN=C(c3ccccc3)c3ccccc32)cc1`, -5.08 (active); with `CCCCCn1c(=O)c(C(=O)NCc2ccccn2)c(O)c2ccccc21`, -1.65.
As to `CCC(=NCCCO)c1c(O)n(-c2ccc(OC)cc2)c(=O)[nH]c1=O`, the B-score was -0.0478.
Regarding `CNCC(O)c1cc(F)c(OCc2ccccc2)c(OCc2ccccc2)c1F` (stereo not given), the B-score is -0.0158.
For `COc1ccc2c(c1)[C@]13CCCCC1C(C2)N(C)CC3` (stereo not given in full), the B-score was 1.06.
As to `COc1ccc2c(c1O)-c1cccc3c1[C@@H](C2)N(C)CC3`, the B-score is -2.61.
`COC(=O)C1=C(c2ccccc2)C[C@@H]2CC[C@H]1N2C(=O)NCc1ccco1`: the B-score is 0.641.
With `CC(C)(C)[C@]1(O)C[C@@H]2OC(=O)C[C@@]23C(=O)O[C@@H]2OC(=O)[C@H](O)[C@]213` the figure was 0.0998.

These data come from PubChem BioAssay AID449739 (Vanderbilt High Throughput Screening Facility, 2010).
